Source: PubChem (Broad Institute)
This is a sample that favours compounds with a hit; in the whole collection about 0.86% have one here.
A1 inh: inducers of caspase activity in MEF A1-2A-BIM cells, primary screen, A1 inhibitor project, cell-based, CaspaseGlo luminescence | caspase-Glo luminescence, 3 h; percent of clofoctol signal, DMSO as zero | caspase activation, % (concentration not given with the values) | 21,000 tested, 0.51% active | AID 2241, 2010;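 active = most replicate scores above 10, or exactly half above 10 with mean activity above 10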;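 also: effector caspase 3 and 7 activity cleaving a DEVD luciferin substrate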
BJeLR viability: BJeLR cell viability loss, primary screen, luminescence, CellTiterGlo ATP; BJeLR fibroblasts viability, 48 h; HRASV12, hTERT and SV40 LT/ST transformed; viability loss activity score, % (concentration not given with the values); 30,000 tested, 0.64% active; AID 2275, 2010; in the data active = viability loss activity score above about 50%;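 also: higher score means fewer live cells and less ATP luminescence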
A number is an active result; . = inactive; / = not tested or not shown.

SMILES	A1 inh	BJeLR viability
CSc1cccc(NC(=O)CCS(=O)(=O)c2ccc3c(c2)CCN3C(C)=O)c1	/	.
CC1=C(c2ccc(C)cc2)S(=O)(=O)NC1=NC(C)C12CC3CC(CC(C3)C1)C2 (stereo unspecified)	.	.
CCN(Cc1ccccc1)C(=O)c1oc(=O)c2ccccc2c1-c1ccc(C)cc1	/	.
CCc1ccc(OCCCn2cc(/C=C3/C(=N)N4C=CSC4=NC3=O)c3ccccc32)cc1	.	.
COc1ccc(C(=O)OC(C)CN(C)C)cc1 (stereo unspecified)	/	.
O=C(CCCCn1c(=O)[nH]c2ccsc2c1=O)NCc1ccccc1	/	.
CS(=O)c1nc(-c2ccccc2)cc(C(F)(F)F)n1 (stereo unspecified)	/	.
COc1cccc2c1C(=O)c1c(O)c3c(c(O)c1C2=O)C[C@@](O)(C(C)=O)C[C@@H]3O[C@H]1C[C@H](N)[C@H](O)[C@H](C)O1	15	111
Cc1ccc(S(=O)(=O)N[C@@H](Cc2ccccc2)C(=O)CCl)cc1	16	.
O=C(Nc1ccc(Cl)cc1)Nc1cccc(-c2cn3cccnc3n2)c1	/	.
CC1=C(c2ccc(C)cc2)S(=O)(=O)NC1=NC1CCN(Cc2ccccc2)CC1	9.6	.
CCOc1ccc(-c2nc3ccc(-c4nc5ccc(N6CCN(C)CC6)cc5[nH]4)cc3[nH]2)cc1	.	126
COc1ccccc1C1CC(=O)NC(C)=C1C(=O)OC1CCCC1 (stereo unspecified)	/	.
CC1CC(=O)c2c(ccc3c2C(=O)c2c(O[C@@H]4O[C@@H](C)[C@H](O)[C@@H](O)[C@H]4O)cccc2C3=O)C1 (stereo partly specified)	.	.
CCN(c1ccccc1)S(=O)(=O)c1cccs1	/	.
COC(=O)CN(Cc1ccccc1)S(=O)(=O)c1ccc(C)cc1	.	.
C[C@@H]1O[C@@H](O[C@H]2CC[C@@]3(C)C(CC[C@]4(C)C3CC=C3C5CC(C)(C)CC[C@]5(C(=O)O[C@@H]5O[C@H](CO)[C@@H](O)[C@H](O)[C@H]5O)CC[C@]34C(=O)O)C2(C)C)[C@H](O)[C@H](O)[C@H]1O (stereo partly specified)	.	.
Cc1cccc(Cn2c(=O)n(-c3ccccc3)c(=O)c3sccc32)c1	/	.
CC(C)CCOc1ccc(C(=O)C(CN2CCOCC2)c2ccccc2)cc1 (stereo unspecified)	.	78
CC1=C(C(=O)Nc2ccc(C)cc2)C2(CCCCC2)OC1=O	/	.
CCOC(=O)N1CCN(C(=O)c2cccn3c(=O)c4cc5ccccc5cc4nc23)CC1	.	.
CN(C(=O)c1ccc2c(Cl)c3c(nc2c1)CCCC3)c1ccc(Cl)cc1	/	.
CSc1cccc(NC(=O)C2CCN(S(=O)(=O)c3c(C)n[nH]c3C)CC2)c1	/	.
CCOc1ccc2nc(N3CCCCC3)sc2c1	/	.
CN=C1S/C(=C\c2ccc(N3Cc4ccccc4C3)cc2)C(=O)N1C	/	.
SMILES	A1 inh	BJeLR viability
COc1ccccc1C1CC(=O)Nc2cc3c(cc21)CCC3 (stereo unspecified)	/	51
Cc1ccc(NC(=O)c2cc3c(=O)oc4ccccc4c3n2C)cc1F	/	.
CCCN(CCC)C(=O)c1cn(C)c2ccc(S(=O)(=O)N(CC)CC)cc2c1=O	/	.
C[C@H]1O[C@@H](O[C@H]2[C@@H](O)C[C@H](O[C@H]3[C@@H](O)C[C@H](O[C@H]4CC[C@@]5(C)[C@H](CC[C@@H]6[C@@H]5C[C@@H](O)[C@]5(C)[C@@H](C7=CC(=O)OC7)CC[C@]65O)C4)O[C@@H]3C)O[C@@H]2C)C[C@H](O)[C@@H]1O	.	99
Cc1cccc(N(C)S(=O)(=O)c2ccc3c(c2)n(C)c(=O)c(=O)n3C)c1	/	.
COc1ccccc1CNC(=O)Cn1cnc2ccc(S(=O)(=O)N3CCC(C)CC3)cc2c1=O	/	.
O=C(NCc1cccnc1)c1ccc(/C=C2\Sc3ccccc3N(Cc3ccccc3F)C2=O)cc1	/	123
CCc1cc(C)cc(OCCn2cc(C=C3C(=O)NC(=O)NC3=O)c3ccccc32)c1	39	.
CCOC(=O)C1C(=O)C=C(c2ccc3ccccc3c2)CC1c1ccc(C(F)(F)F)cc1 (stereo unspecified)	/	.
COC(=O)c1ccc(/C=C2/Oc3ccccc3N(Cc3ccccc3F)C2=O)cc1	.	.
OC(CN1CCOCC1)c1ccccc1 (stereo unspecified)	.	.
CC12CC(c3ccccc3O1)N(C(=O)c1cccc(F)c1)C(=S)N2c1ccccc1 (stereo unspecified)	/	.
